High-throughput results: PubChem BioAssay, several laboratories
An excerpt weighted towards active compounds, which were near 5.1% of everything screened.
CRFR2-BP ag – agonists of CRF-BP/CRF-R2 complex, primary screen, cell-based, HEK293, calcium dye fluorescence, uHTS; activation, % at 13.2 µM; CRF-binding protein / CRF receptor 2 complex (human); 350,000 compounds, 0.46% hits; calcium dye fluorescence (FLIPR); percent of saturating CRF peptide response; AID 588473, 2011;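 active means activation of at least 50%, plus an integration ratio under a set limit after plate pattern correction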;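 further: plate controls were neutral control wells without compound for no effect and CRF at EC100 for full effect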
GRIN3A LBD mod – binders of NR3A ligand-binding domain, primary screen, biophysical, differential scanning fluorimetry, uHTS; Glutamate receptor ionotropic, NMDA 3A (GRIN3A) ligand-binding domain; 340,000 compounds, 2.5% hits; Tm shift relative to glycine control, % at 25 µM; AID 1259313, 2017; NR3A LBD differential scanning fluorimetry, Tm shift; 0% = protein alone, 100% = glycine-bound protein;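 active means melting temperature shift of at least 10% of the positive control shift, at one fixed dose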
TMEM16A act – TMEM16A chloride channel activators or potentiators, primary screen, cell-based, HTS. HEK293 TMEM16A/YFP-H148Q/I152L, iodide quench fluorescence; stronger effect = lower value. 340,000 compounds, 0.3% hits. B-score at 10 µM. Anoctamin-1 (Mus musculus), Q8BHY3;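 active means fluorescence-ratio B-score plate-corrected deviation score at least 3 library SD below zero, with starting fluorescence score within 5 deviations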;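 further: channel opened by trigger with iodide after compound preincubation; score built on the fluorescence ratio of max minus min over baseline; more negative score means more quench and so TMEM16A activation or potentiation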
Target sequence (Q8BHY3 whole entry, looked up): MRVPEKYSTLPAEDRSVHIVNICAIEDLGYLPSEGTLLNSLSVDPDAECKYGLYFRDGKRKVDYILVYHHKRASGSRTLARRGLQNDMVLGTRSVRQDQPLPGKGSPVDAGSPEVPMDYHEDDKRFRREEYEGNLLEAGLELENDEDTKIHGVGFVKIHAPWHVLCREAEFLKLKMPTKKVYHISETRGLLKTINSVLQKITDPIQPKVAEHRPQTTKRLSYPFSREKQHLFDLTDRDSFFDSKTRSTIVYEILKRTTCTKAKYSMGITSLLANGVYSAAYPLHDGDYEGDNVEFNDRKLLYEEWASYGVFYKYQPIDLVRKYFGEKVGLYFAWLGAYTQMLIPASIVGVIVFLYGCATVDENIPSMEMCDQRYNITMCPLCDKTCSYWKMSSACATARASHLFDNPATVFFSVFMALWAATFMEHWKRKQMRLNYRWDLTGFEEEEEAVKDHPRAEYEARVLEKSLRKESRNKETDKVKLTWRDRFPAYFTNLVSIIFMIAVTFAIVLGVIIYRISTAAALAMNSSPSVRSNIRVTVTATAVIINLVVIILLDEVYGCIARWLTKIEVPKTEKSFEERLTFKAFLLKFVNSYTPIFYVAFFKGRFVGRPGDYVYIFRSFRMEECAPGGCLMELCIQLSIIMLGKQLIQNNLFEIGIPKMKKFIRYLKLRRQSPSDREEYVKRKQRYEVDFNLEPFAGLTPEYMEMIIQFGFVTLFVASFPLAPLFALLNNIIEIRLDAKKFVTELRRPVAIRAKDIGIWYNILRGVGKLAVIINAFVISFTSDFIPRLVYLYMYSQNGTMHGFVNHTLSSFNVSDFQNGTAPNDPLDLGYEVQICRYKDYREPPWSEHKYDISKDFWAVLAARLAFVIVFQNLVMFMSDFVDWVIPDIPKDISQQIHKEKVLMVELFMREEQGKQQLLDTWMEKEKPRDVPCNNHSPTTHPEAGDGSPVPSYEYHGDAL
MPTP inh – mitochondrial permeability transition pore inhibitors, primary screen, biochemical, isolated mouse mitochondria, absorbance; Ca2+ swelling absorbance, 30 min; inhibition, % at 10 µM; 360,000 compounds, 1.4% hits;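 active means inhibition of 50% or more, scaled per plate between neutral and stimulator controls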;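 further: 0% = DMSO wells given calcium and 100% = 1 mM EGTA wells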
CRFBP-R2 block – antagonists of CRF-BP/CRF-R2 complex, primary screen, cell-based, HEK293, calcium dye fluorescence, uHTS; CRF-induced calcium fluorescence; inhibition, % at 11.8 µM; 350,000 compounds, 0.59% hits; AID 588475, 2011;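 active means inhibition of the ligand-induced calcium signal above about 50% at the single tested concentration, limit read from the data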
TMEM16A inh – TMEM16A chloride channel inhibitors, primary screen, cell-based, HTS | HEK293 TMEM16A/YFP iodide influx fluorescence, ionomycin | normalized B-score (activity score, 25-100; higher = stronger inhibition) at 10 µM | 310,000 compounds, 1.2% hits | AID 588511, 2011;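 active means ratio plate-corrected score three or more library SD toward inhibition, starting fluorescence score within five deviations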;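 further: score derived from kinetic fluorescence span divided by baseline fluorescence per well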
* marks the source's active call; other numbers are inactive results; i = inactive; / = no result shown.

SMILES	CRFR2-BP ag	GRIN3A LBD mod	TMEM16A act	MPTP inh	CRFBP-R2 block	TMEM16A inh
OCCNc1ncnc2c1c(-c1ccccc1)c(-c1ccccc1)n2Cc1ccco1	-0.6	-2.5	i	-2.9	-31.4	i
CC1CN(C(=O)COC(=O)c2ccc3ncsc3c2)CC(C)O1 (stereo unspecified)	0.2	1.5	i	0.5	-2.9	/
O=C(Nc1ccccc1)c1nc[nH]c1C(=O)NCCN(CCNC(=O)c1[nH]cnc1C(=O)Nc1ccccc1)CCNC(=O)c1[nH]cnc1C(=O)Nc1ccccc1	1.6	13.1*	i	0.4	1.8	/
O=c1cc(CN2CCN(Cc3ccccc3)CC2)c2cc(O)ccc2o1	-0.2	0.0	i	2.7	84.6*	i
COc1ccc([C@H]2CC(=O)C=C(c3ccc(C(=O)O)cc3)C2)cc1OC	-0.1	1.3	i	0.7	5.2	/
CN1CCCC(C(=O)Nc2cccc(Cl)c2)CC1 (stereo unspecified)	/	/	/	-0.8	/	/
Nc1cc(Cl)nc(N/N=C/c2c(O)ccc3ccccc23)n1	-0.7	27.7*	i	-1.3	-16.2	i
Cc1ccc(C)c(N2CCN(C(=O)CCc3nc(-c4cccc(F)c4)no3)CC2)c1	0.0	19.5*	/	0.6	-4.1	/
C=CCOc1ccc(CN(C)C(=O)c2ccc(CNS(=O)(=O)c3ccc(C)c(C)c3)cc2)cc1	0.4	-5.0	i	-0.3	7.3	/
CN(CCO)S(=O)(=O)c1ccc2c(c1)C(=NNC(N)=O)c1cc(S(=O)(=O)N(C)CCO)ccc1-2	0.2	2.8	i	1.0	85.1*	i
Nc1c(CNCc2nnn(Cc3ccccc3)c2N)nnn1Cc1ccccc1	-0.8	/	/	-0.4	-1.4	/
COCc1ccc(CN2CCC(C(=O)Nc3cccc(-c4cscn4)c3)CC2)o1	2.4	-4.1	i	2.2	89.8*	i
COc1ccc(NS(=O)(=O)c2cc(Br)cc3c2N(C(C)=O)CC3)cc1	-0.2	35.2*	i	0.0	-4.8	i
Cc1cccc(NC(=O)/C=C/c2ccc([N+](=O)[O-])s2)c1	-1.3	12.4*	i	11.8	12.9	i
Cc1cc([N+](=O)[O-])ccc1NCc1ccccc1[N+](=O)[O-]	0.4	1.8	i	1.0	91.1*	i
CC(=O)c1cccc(CN2CCCC(C(=O)Nc3ccc(-c4ccco4)cc3)C2)c1 (stereo unspecified)	-1.7	-10.1	i	-0.8	4.2	i
COC(=O)c1ccc(NC(=O)c2nc(S(=O)(=O)Cc3cccc(C)c3)ncc2Cl)cc1	-1.0	-8.9	i	-4.5	52.5*	i
COc1ccc(C2=CC(c3ccc(OC)c(OC)c3)n3nnnc3N2)c(OC)c1 (stereo unspecified)	87.6*	-1.9	i	-0.1	-1.3	i
O=C(O)c1ccc(CSc2nnc(-c3ccccc3Br)o2)cc1	-1.6	0.2	i	0.0	2.1	i
COc1ccccc1NS(=O)(=O)c1cc(N/C(=N/S(=O)(=O)c2ccccc2)c2ccc(F)cc2)ccc1Cl	0.4	/	/	0.7	-17.8	/
CC(C)C[C@H]1CN(CCCC[C@@H]2CNC(=O)C(=O)N2Cc2ccccc2)C(=O)C(=O)N1CC1CCCCC1	/	/	/	0.0	/	/
CN(C)c1ccc(/C=C2\c3ccccc3C(=O)N2c2ccccc2)cn1	29.2	/	/	0.8	-28.3	/
CCc1ccc(NC(=O)c2cccc(NC3=NC4CS(=O)(=O)CC4S3)c2)cc1 (stereo unspecified)	-1.1	-6.7	i	-1.7	5.5	i
O=C(Nc1ccc2oc(-c3ccncc3)nc2c1)c1cccs1	-0.5	33.5*	i	0.6	8.0	i
Cc1c(Nc2nc3ccccc3n3cnnc23)cccc1[N+](=O)[O-]	0.9	1.2	i	0.6	-20.0	i
Cc1nc(-c2ccc(C(=O)Nc3cccc(Br)c3)cc2)cs1	-0.7	32.3*	i	17.1	-24.1	i
Cc1cnc(CNC(=O)CC2C(=O)NCCN2Cc2cccc(F)c2F)cn1 (stereo unspecified)	2.7	0.4	i	-1.1	-18.3	i
CCc1ccc(S(=O)(=O)/N=C2\C=C(Nc3cccc(C(=O)O)c3)C(=O)c3ccccc32)cc1	-4.0	1.8	i	8.9	33.1	25*
